Assay outcomes: PubChem, National Center for Advancing Translational Sciences (NCATS)
ATXN2 expr inh = ATXN2 expression inhibition. AID 1745845. Potency, µM (doses to about 57 µM), inactives show at the top dose activity change, negative = inhibition, hits mostly inhibitors. 0.72% of 360,000 active. HEK-293 ATXN2-luciferase reporter, luminescence, 24 h; note: % is set by controls: 0 for no effect and ±100 for the full control effect; nearly all actives have a fitted effect of over 55% in size
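ATXN2-luciferase reporter cells (luciferase flanked by upstream and downstream ATXN2 gene portions) were treated 24 h at 37 °C with compounds at up to 57 uM. SteadyGlo luminescence gave expression; GF-AFC fluorescence gave viability.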
HepG2 tox-1 = kills HepG2 cells in TGF-b inhibitor counter-screen; HepG2 CAGA-GFP viability, ATP luminescence, 18 h; Potency, µM (highest dose often 46.1 µM), for the others: at the highest dose activity change, negative = cytotoxicity, most hits filed as cytotoxic; 0.76% of 410,000 active; AID 588856
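HepG2 CAGA-GFP cells (1000/well, DMEM with 1% FBS) received compound, then TGF-beta at 500 pg/mL final, and were incubated 18 hours at 37 degrees C. Viability was read by CellTiter-Glo luminescence. Media-only wells were set as complete cell-killing and DMSO as no toxicity.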
ATXN viability = viability counter-screen for ATXN expression inhibitors. 0.49% of 400,000 active. S2 cells (HEK-293 line with an ATXN2-luciferase reporter) viability, CellTiter-Fluor protease fluorescence, 24 h. Potency, µM (top dose mostly 56.7 µM), actives largely listed as cytotoxic; note: nearly all actives have a fitted effect of over 40% in size
KB-V1 cytotox = KB-V1 MDR subline cytotoxicity | 3.4% of 400,000 active | KB-V1 MDR cells viability, CellTiter-Glo, 72 h | Potency, µM (highest dose often 46.1 µM), usual class: cytotoxic; note: % is set by controls: 0 for no effect and ±100 for the full control effect; nearly all actives have a fitted effect of over 60% in size
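Luminescent ATP read-out (CellTiter-Glo, 10 min) measures survival of drug-selected KB-V1 MDR cells after 72 h, 37 degrees C compound exposure. Medium: phenol-red-free DMEM, 10% FBS. Values from fitted concentration-response curves.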
KB-3-1 cytotox = KB-3-1 parental cell cytotoxicity; 1.4% of 400,000 active; Potency, µM (doses to about 46.1 µM), actives largely listed as cytotoxic; KB-3-1 viability, CellTiter-Glo ATP luminescence, 72 h; AID 1347075; note: % is set by controls: 0 for no effect and ±100 for the full control effect; nearly all actives have a fitted effect of over 60% in size
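Cells are dispensed, compounds pinned in, plates held at 37 °C for 72 h, then CellTiter-Glo is added and luminescence read after 10 minutes. Cell line: parental KB-3-1 in phenol-red-free DMEM, 10% FBS.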
TGFb SMAD3 inh = inhibitors of TGF-b signaling; HepG2 CAGA-GFP TGF-b/SMAD3 reporter, GFP fluorescence, 18 h; TGF-beta stimulated, 500 pg/mL final; Potency, µM (doses to about 46.1 µM), without a hit: at the highest dose activity, negative = inhibition, most hits filed as inhibitors; 1.2% of 410,000 active; AID 588855; note: % is set by controls: 0 for no effect and ±100 for the full control effect; nearly all actives have a fitted effect of over 65% in size
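Inhibition was scored as loss of TGF-beta-induced (500 pg/mL final, 18 hours, 37 degrees C) GFP in HEPG2 cells carrying a CAGA-GFP reporter, in DMEM with 1% FBS. Well GFP was summed per cell; Activity was normalised to unstimulated and stimulated DMSO wells, then concentration-response fitting.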
TGFb CAGA inh = confirmation of TGF-b signaling inhibitors in HepG2 reporter cells | Potency, µM (series often up to 46.1 µM), for inactives: at the top dose activity, negative = inhibition, most hits filed as inhibitors | HepG2 CAGA-GFP TGF-b reporter, GFP fluorescence, 18 h; cells stimulated with TGF-beta, 500 pg/mL | shares compounds with TGFb SMAD3 inh | 63% of 1,600 active; note: % is set by controls: 0 for no effect and ±100 for the full control effect; nearly all actives have a fitted effect of over 65% in size
HepG2 tox-2 = counter-screen for TGF-b inhibitors: cytotoxicity in HepG2 cells. shares compounds with TGFb SMAD3 inh. HepG2 CAGA-GFP viability, ATP luminescence, 18 h; cells stimulated with TGF-beta, 500 pg/mL. Potency, µM (titrated, usually from 46.1 µM), inactives show at the top dose activity, negative = cytotoxicity, most hits filed as inhibitors. 27% of 1,600 active. AID 720535; note: % is set by controls: 0 for no effect and ±100 for the full control effect; nearly all actives have a fitted effect of over 70% in size
TGFb CCL64 inh = TGF-b inhibition, CCL64 orthogonal assay; shares compounds with TGFb SMAD3 inh; CCL64 CAGA-GFP reporter, TGF-b stimulated, GFP fluorescence, 18 h; Potency, µM (top dose mostly 46.1 µM), for inactives: top-dose activity, negative = inhibition, usual class: inhibitors; 41% of 1,600 active; note: nearly all actives have a fitted effect of over 65% in size
COP TGFb inh = blocks TGF-b signaling in HepG2 COP reporter; shares compounds with TGFb SMAD3 inh; HepG2 COP-GFP TGF-b reporter, GFP fluorescence, 18 h; cells stimulated by added recombinant TGF-beta; Potency, µM (highest dose often 46.1 µM), for inactives: top-dose activity, negative = inhibition, actives largely listed as inhibitors; 3% of 1,600 active; AID 720537; note: nearly all actives have a fitted effect of over 70% in size
* marks the source's active call; other numbers are inactive results; i = inactive; ? = inconclusive; / = no result given. Rows were chosen to be rich in hits. Some 5.9% of all compounds tested hit in one or more screens of this group. Calls come from the whole dose curve; as a rule, active = well fitted curve in the direction sought with a large enough effect; inconclusive = small, poorly fitted or top-dose-only effect, or another doubt; inactive = no such curve, though single readings can be large; an effect the other way counts as inactive or inconclusive. Potency is the fitted concentration of half-maximal effect.

SMILES	ATXN2 expr inh	HepG2 tox-1	ATXN viability	KB-V1 cytotox	KB-3-1 cytotox	TGFb SMAD3 inh	TGFb CAGA inh	HepG2 tox-2	TGFb CCL64 inh	COP TGFb inh
Cc1cc(N2CCN(c3ccccc3)CC2)n2cc(-c3ccccc3)nc2n1	22%	-36%	?	?	i	?	?	-8%	-27%	25%
OCc1ccc(-c2nn(Cc3ccccc3)c3ccccc23)o1	?	-50%	?	?	i	2.8µM*	1µM*	0.65µM*	?	5%
c1ccc2[nH]c(-c3cscn3)nc2c1	2%	-22%	i	i	i	0%	/	/	/	/
CCCC(=O)NC(c1ccco1)c1cc([N+](=O)[O-])c2cccnc2c1O (stereo not drawn)	?	-41%	i	?	?	-24%	/	/	/	/
CCC(=O)Nc1c(S(=O)(=O)c2ccccc2)c2nc3ccccc3nc2n1C(C)c1ccccc1 (stereo not drawn)	-24%	-21%	i	i	?	13µM*	?	-21%	?	26%
Cc1ccccc1NC(=O)Nc1ccc2nc(N3CCN(C)CC3)cc(C)c2c1	-15%	-7%	i	i	i	35%	/	/	/	/
CCOc1ccc(NC(=O)NCc2ccc3c(c2)CCN3C(C)=O)cc1	-9%	-6%	i	i	i	-1%	/	/	/	/
Cc1ccc(-c2nc(CS(=O)CC(=O)NCCc3ccc(Cl)cc3)c(C)o2)cc1 (stereo not drawn)	/	-36%	/	i	i	?	/	/	/	/
Cc1nc(NCc2ccccn2)c2c3c(sc2n1)CCCC3	-24%	-7%	i	i	i	-1%	/	/	/	/
Cc1ccc(OCC(=O)N/N=C\c2cn(Cc3ccccc3)c3ccccc23)cc1C	-13%	-7%	i	i	?	11µM*	5.2µM*	5.2µM*	4%	-22%
Cc1ccc(S(=O)(=O)N(CC(=O)Nc2ccc(Cl)c([N+](=O)[O-])c2)C2CCCCC2)cc1	2%	-14%	i	4.6µM*	?	10µM*	?	-23%	?	28%
O=C(CCC(=O)c1ccc(F)cc1)Nc1cccc(S(=O)(=O)Nc2cccc(Cl)c2)c1	0%	-28%	i	i	i	13µM*	?	?	?	19%
c1ccc(-c2cc3nc(NCC4CC4)nc(NCC4CCCCC4)c3s2)cc1	?	18µM*	14µM*	?	?	10µM*	23µM*	7.3µM*	5.2µM*	-36%
COc1cc(OC)cc(-c2c(-c3cccs3)c3cc(-c4cnc(OC)nc4)ccc3n2C)c1	0%	-16%	i	i	?	?	?	-3%	-11%	-18%
O=C(COc1ccccc1-c1ccccc1)NCc1ccco1	20%	-8%	i	i	?	-6%	/	/	/	/
CNC(=S)N/N=C/c1cc(C)n(-c2ccc(Cl)c(Cl)c2)c1C	0%	-3%	i	i	i	13µM*	21µM*	?	?	34%
N#Cc1ccsc1NC(=O)CCc1ccccc1	21%	4%	?	?	?	-1%	/	/	/	/
CCOc1ccc(NCc2nc3ccccc3n2CCOc2ccccc2)cc1	-15%	-23%	?	?	?	20µM*	15µM*	-29%	-19%	13%
CN(CC(=O)Nc1cccc(F)c1)C(=O)c1ccc(N2C(=O)c3ccccc3C2=O)cc1	6%	-2%	i	i	i	-2%	/	/	/	/
Cc1ccc(S(=O)(=O)Oc2ccc(N3C(=O)C4C5CCC(C5)C4C3=O)cc2)cc1 (stereo not drawn)	-8%	-20%	i	i	i	-3%	/	/	/	/
COc1ccc(S(=O)(=O)Nc2ccccc2C(=O)Nc2nc(-c3ccc(F)cc3)cs2)cc1OC	?	-38%	i	15µM*	?	7.1µM*	10µM*	?	8.2µM*	48%
O=C(N/N=C/c1ccc([N+](=O)[O-])o1)c1cc2c(ccc3ccccc32)o1	-34%	-19%	i	i	i	-8%	/	/	/	/
Cn1cc(C(=O)c2ccc(Cl)cc2Cl)cc1C(=O)N/N=C(\N)COc1ccc(Cl)cc1	?	3%	i	?	?	?	/	/	/	/
COc1cc(C2c3cc4c(cc3OC(NCc3ccccc3)C2C)OCO4)cc(OC)c1OC (stereo not drawn)	-19%	-105%	?	?	0.58µM*	2.8µM*	7.3µM*	0%	?	-16%
COc1cc(NC(C)=O)ccc1NC(=O)c1cc2ccccc2o1	/	4%	i	i	i	5%	/	/	/	/
COc1ccc(C)cc1S(=O)(=O)N(CC(=O)NCc1ccc(Cl)cc1)Cc1ccccc1	0%	-1%	i	?	i	13µM*	?	?	?	43%
CC(C)C[C@H]1CNC(=S)N1CC1CCCN1C[C@H](Cc1ccccc1)N1C[C@H](Cc2ccc(O)cc2)N(CC2CCCCCC2)C1=S (stereo partly drawn)	-31%	-26%	i	?	?	6.3µM*	15µM*	?	5.8µM*	31%
CCOc1ccccc1NC(=O)c1nc(S(=O)(=O)Cc2ccccc2)ncc1Cl	/	6.3µM*	8.9µM*	?	?	5µM*	2.9µM*	5.8µM*	4.6µM*	7.3µM*
O=C(NCCc1c[nH]c2ccccc12)/C(=C/c1ccco1)NC(=O)c1ccco1	-3%	7%	i	i	i	13%	/	/	/	/
